PMC4336329 (PLoS ONE, 2015)
In all, about 310,000 compounds went through this assay and about 14,000 (4.5%) showed an effect of 50% or more. The effect is printed as a negative number. The sample holds strong results, similar compounds and a random draw of the others, so the mix is not that of the screen.

Target: human ether-à-go-go-related gene (hERG) potassium channel (human, UniProt Q12809)
Test: primary screen, population patch clamp on CHO cells stably expressing hERG; higher = less effect of the substance
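Note: peak tail current of the secondary pulse compared with the same well before compound.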

human ether-à-go-go-related gene (hERG) potassium channel, sequence (Q12809 whole entry, looked up): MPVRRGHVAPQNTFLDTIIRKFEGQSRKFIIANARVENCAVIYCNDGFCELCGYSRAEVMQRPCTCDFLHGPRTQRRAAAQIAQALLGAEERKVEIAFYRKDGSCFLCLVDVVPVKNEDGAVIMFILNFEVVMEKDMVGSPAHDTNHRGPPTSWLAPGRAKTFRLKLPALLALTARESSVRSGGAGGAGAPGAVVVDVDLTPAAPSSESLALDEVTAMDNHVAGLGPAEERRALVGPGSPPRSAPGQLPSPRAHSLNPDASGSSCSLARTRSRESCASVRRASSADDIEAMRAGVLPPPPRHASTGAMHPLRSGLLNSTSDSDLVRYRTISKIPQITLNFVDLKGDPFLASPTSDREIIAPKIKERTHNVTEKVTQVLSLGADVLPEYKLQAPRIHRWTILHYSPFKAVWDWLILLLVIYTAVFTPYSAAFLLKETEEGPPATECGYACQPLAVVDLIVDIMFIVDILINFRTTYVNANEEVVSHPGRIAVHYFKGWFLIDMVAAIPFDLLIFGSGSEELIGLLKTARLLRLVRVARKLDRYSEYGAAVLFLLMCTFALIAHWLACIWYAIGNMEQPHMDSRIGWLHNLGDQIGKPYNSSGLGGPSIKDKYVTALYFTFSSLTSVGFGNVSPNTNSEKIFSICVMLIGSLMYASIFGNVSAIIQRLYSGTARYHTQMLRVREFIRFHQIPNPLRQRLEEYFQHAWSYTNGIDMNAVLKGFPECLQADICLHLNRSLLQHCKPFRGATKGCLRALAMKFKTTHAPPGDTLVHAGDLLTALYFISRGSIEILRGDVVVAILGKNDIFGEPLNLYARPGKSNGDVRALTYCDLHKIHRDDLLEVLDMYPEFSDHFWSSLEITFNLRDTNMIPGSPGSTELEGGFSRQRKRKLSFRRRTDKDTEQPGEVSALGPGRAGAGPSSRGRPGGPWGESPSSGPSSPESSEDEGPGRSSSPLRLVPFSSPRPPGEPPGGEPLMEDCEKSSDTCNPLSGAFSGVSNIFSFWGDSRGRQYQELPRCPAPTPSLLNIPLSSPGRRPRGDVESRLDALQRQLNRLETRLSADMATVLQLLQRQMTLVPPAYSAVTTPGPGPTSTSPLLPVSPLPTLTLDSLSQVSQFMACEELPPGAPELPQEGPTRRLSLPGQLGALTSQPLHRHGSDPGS

Compound	hERG current change (%, negative = inhibition) at 10uM [%]
CN(C)C1(CNC(=O)C2CCN(S(=O)(=O)c3cc(Cl)ccc3Cl)CC2)CCCCC1	-64.1
Cl.OC(CNC1CCCC1)COc1ccc(-c2ccccc2)cc1 (stereo not drawn)	-51.8
C=CC[C@]12C[C@@H](OC)C(=O)C=C1O[C@@H](c1ccc(OC)c(OC)c1)[C@H]2C	14.5
COc1cc(C(CCN2CCCCC2)c2c(OC)cc(OC)c3c(-c4ccccc4)cc(=O)oc23)cc(OC)c1OC (stereo not drawn)	-67
Cc1c(C(=O)N2CCN(Cc3ccc4c(c3)OCO4)CC2)sc2ncnc(N3CCN(c4ccccc4)CC3)c12	7.82
O=C(Nc1ccccc1)N(CCc1nc2ccccc2[nH]1)C1CCCC1	-24
CCOC(=O)CNC(=O)CSc1nnc(-c2ccco2)n1Cc1ccco1	10.4
Cc1ccc(CCNC(=O)c2ccc3nc4ccccc4c(=O)n3c2)cc1	6.08
CCN1CCN(C(=S)Nc2cc(C(=O)OC)ccc2C(=O)OC)CC1	16.9
Cc1cc(NC(=O)CSc2nnc(-c3ccncc3)n2C)n(-c2ccccc2)n1	-21.9
CCOC(=O)c1nsnc1NCCSC(=N)N.I	3.69
CSc1cccc(CN2CCN(CCC(C)C)C(CCO)C2)c1 (stereo not drawn)	-33.2
CCOC(=O)C1CCN(c2c(N3CCCC(C(=O)OCC)C3)c(=O)c2=O)CC1 (stereo not drawn)	-22.8
O=C1CC2(CCN(C(=O)COc3ccccc3)CC2)Oc2ccccc21	-67.4
CCCNC(=O)c1cccc(NC(=O)C(C)C)c1	-25.4
CN(CC(=O)Nc1ccccc1Cl)C(=O)c1ccc(N2CCCCCC2)c([N+](=O)[O-])c1	-20.2
CC(C)CCNC(=O)C1CCN(S(=O)(=O)c2ccc(-n3cnnn3)cc2)CC1	-37.6
Cl.O=C(CNCC1CCCCC1)Nc1ccc(OC(F)(F)F)cc1	-62.4
CN1CCN(c2ccc(S(=O)(=O)N3CCCCC3)cc2NC(=O)Cc2ccccc2F)CC1	-31
COc1ccc(CNc2nc3nc(-c4ccccc4)cc(=O)n3[nH]2)cc1OC	-13.1
COc1ccc(NC(=O)CN(c2ccccc2F)S(=O)(=O)c2ccc(C)cc2)cc1	10.6

Compound	hERG current change (%, negative = inhibition) at 10uM [%]
Cc1oc2cc3c(C(=O)N4CCCCC4)c(C)oc3cc2c1C(=O)N1CCCCC1	5.17
COc1ccc(Br)cc1C(=O)N/N=C/c1cccnc1	-8.72
CN(C)CCCNc1ncnc2oc(-c3ccccc3)c(-c3ccccc3)c12	-69.5
CCCCCn1cnc2c(sc3nc4c(cc32)CSC(C)(C)C4)c1=O	-14.5
CC1CN(S(=O)(=O)c2cccc(C(=O)Nc3ccc(S(=O)(=O)NC4=NCCCCC4)cc3)c2)CC(C)O1 (stereo not drawn)	-5.97
O=c1c2cc(NC(=S)NCc3ccccn3)ccc2nc2n1CCCCC2	-6.42
CC1(C)C(c2ccccc2)=NC(c2cccnc2)=[N+]1[O-]	14.8
COC(=O)c1c(NC(=O)c2nc3nc(C)cc(C(F)F)n3n2)sc2c1CCC2	5.97
Cc1ccc(CC(CC(=O)Nc2cccc(C(F)(F)F)c2)C(=O)O)cc1 (stereo not drawn)	18
COc1ccc(/C=N/Nc2cc(N(C)C)nc(N(C)C)n2)cc1	-28.5
CCOc1ccccc1NC(=O)CSc1nnc(-c2ccccn2)n1Cc1ccco1	-67.3
Nc1cc(N)nc(SCC(=O)NCc2ccco2)n1	9.13
CCOc1cc2c(C#N)c(N3CCNCC3)nc(N)c2c(N)n1	5.41
CN1CCN(C(=O)c2cccc(S(=O)(=O)N3CCCCC3)c2)CC1	-7.44
Cc1nc(-c2cccc(S(=O)(=O)N3CCCCCC3)c2)cs1	-23.2
Cc1ccc(S(=O)(=O)Nc2ccc(-n3cnnn3)cc2)cc1	-1.93
CCN1CCN(CC(O)COc2cccc(OC)c2)CC1.Cl (stereo not drawn)	3.43
COC(=O)[C@@]1(Cc2ccc(OC)cc2)[C@H]2c3cc(C(=O)N4CCCC4)n(C[C@H](O)CO)c3C[C@H]2CN1C(=O)c1ccccc1	-1.32
CCOC(=O)C1CCN(C(=O)C2CCCN(S(=O)(=O)c3ccc(OCC)c(Cl)c3)C2)CC1 (stereo not drawn)	-40.8
Cl.c1ccc2c(c1)oc1c(NCCCN3CCOCC3)ncnc12	-22.4
COc1cc(/C=N/NC(=O)C(=O)NCc2cccnc2)cc(OC)c1OC	5.17

Compound	hERG current change (%, negative = inhibition) at 10uM [%]
CCOc1cc(C#N)ccc1OCC(=O)N1CCN(C(=O)c2cccs2)CC1	-67.7
Cn1cnnc1SCC(=O)Nc1cccc(S(=O)(=O)N2CCCCCC2)c1	-17.4
C=CCNC(=O)CN1CCC(c2nc3ccccc3[nH]2)CC1	7.7
CCOC(=O)N1CCN(S(=O)(=O)c2ccc3c4c(cccc24)C(=O)N3)CC1	-14.5
COc1cc(CN2CCC(C(=O)NCC(C)(C)CN(C)C)CC2)ccc1OCc1ccccc1.O=C(O)C(=O)O	13.6
CCc1ccc(CN(C)C(=O)CC2C(=O)NCCN2Cc2ccoc2)cc1 (stereo not drawn)	4.18
O=C(Nc1ccc(CN2CCCCC2)cc1)c1cccc(F)c1	-40
Cc1cc2c(cc1S(=O)(=O)NCc1ccc(Cl)cc1)OCC(=O)N2	-57.9
Cn1c(=O)n(CC(=O)N2CCN(c3nnc(-c4ccccc4)c4ccccc34)CC2)c2ccccc21	-56
C=CCc1cccc2cc(C(=O)N(CC)CC)c(=O)oc12	-6.47
Cl.Fc1ccccc1CNCCC(Cc1ccccc1)c1ccc2c(c1)OCO2 (stereo not drawn)	-50.6
CC(C)CNC(=O)CSc1n[nH]c(=O)n1CCc1ccccc1	22.1
CCN(CC)CCn1c2c(c(SCC(=O)Nc3ccccc3Cl)nc1=O)CCC2	-59.8
CC(C)(C)NCc1ccccc1OCc1cccs1.Cl	6.17
CC(C)(CC(=O)O)CC(=O)N1CCCN(c2nccc(C(F)(F)F)n2)CC1	17.8
COc1ccc(-c2cc(C3CCN(c4ncccc4[N+](=O)[O-])CC3)[nH]n2)cc1	-5.85
O=C(Nc1ccccn1)c1cc(-c2cccc(Cl)c2)nc2ccccc12	13.3
Cc1ccc(NC(=O)CCCNC(=O)c2ccc(Cl)cc2)cc1S(=O)(=O)N1CCOCC1	-17.9
O=C(NCCCCc1ccccc1)c1cccc(Br)c1	-3.79
COc1ccc(C(OCC(O)CNCCc2ccccc2)c2ccc(OC)cc2)cc1.O=C(O)C(=O)O (stereo not drawn)	-63.7
Fc1cccc(C2CC(c3cccc(Br)c3)Nc3nnnn32)c1 (stereo not drawn)	-3.02
